Bioassay records deposited in PubChem by National Center for Advancing Translational Sciences (NCATS).
This is a sample that favours compounds with a hit; in the whole collection about 2.8% have one here.
Integrin act MD = qHTS for Activators of Integrin-Mediated Alleviation for Muscular Dystrophy; alpha7betagal myoblasts, beta-gal FDG fluorescence, 48 h; Potency, µM (doses to about 38.3 µM), without a hit: top-dose activation, hits mostly activators; 350,000 compounds, 0.064% hits;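 also: potency is read from the fitted curve at half-maximal effect; 100% = response of the positive control SU9516; nearly all actives have a fitted effect of over 60% in size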
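alpha7betagal+/- myoblasts (passage 13, 250/well) treated 48 h at 37C with compounds at 1:260 dilution of DMSO stock. Lysed, then beta-galactosidase activity read as FDG fluorescence (ex 480/em 540) after 30 min, with pre-read for autofluorescence.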
DRD3 antagonist = qHTS of D3 Dopamine Receptor Antagonist: qHTS; D(3) dopamine receptor (Homo sapiens), P35462; D3R cells, DiscoveRx beta-arrestin luminescence, antagonist mode; stronger effect = lower value; max response, negative = inhibition, %; 360,000 compounds, 2.5% hits; AID 652054, 2013; in the data active = max response below about -50%; inconclusive = no clear call, values can overlap the other calls; also: % is scaled to controls: 0 for no effect and ±100 for the full control effect
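Cells plated overnight at 1500 cells/well, then exposed to library compounds with dopamine controls for 90 minutes at 37 degrees C. DiscoveRx reagent added for 30–60 minutes at room temperature; luminescence read, quantitative HTS format.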
PTHR1 ag = qHTS for PTHR1 Agonists: Primary Screen | Parathyroid hormone/parathyroid hormone-related peptide receptor (Homo sapiens), Q03431 | HEK293 GP2 PTHR1 cells, GloSensor cAMP luminescence, 1 h | Potency, µM (highest dose often 115 µM), without a hit: top-dose activation, actives largely listed as activators | 410,000 compounds, 0.075% hits; also: potency is read from the fitted curve at half-maximal effect; nearly all actives have a fitted effect of over 55% in size
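HEK-293-derived GP2 cells expressing PTHR1 and a GloSensor cAMP reporter, 3,000/well, plated overnight, given luciferin plus IBMX (each 0.5 mM as added) for 1 h at 37 °C, then compound for 1 h at 37 °C. Luminescence was read after 15 min at room temperature.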
MBNL1-CUG inh = qHTS Assay for Inhibitors of MBNL1-poly(CUG) RNA binding; 280,000 compounds, 0.036% hits; Potency, µM (doses to about 57.5 µM), for inactives: at the highest dose activity change, negative = inhibition, most hits filed as inhibitors; AID 2675, 2010; TR-FRET MBNL1-His/biotin-(CUG)12 binding, 665/545 ratio; Muscleblind-like protein 1 (Homo sapiens), Q9NR56; active = well fitted inhibition curve with a large enough effect in the signal ratio, with a control signal flat, not every such curve was filed as active; inconclusive = small, poorly fitted or top-dose-only effect, or effect the other way, or a change in a side signal; inactive = no such curve, though single readings can be large or run the other way; the % refers to the signal ratio; also: potency is read from the fitted curve at half-maximal effect; % is scaled to controls: 0 for no effect and ±100 for the full control effect
Target sequence (Q9NR56 whole entry, looked up): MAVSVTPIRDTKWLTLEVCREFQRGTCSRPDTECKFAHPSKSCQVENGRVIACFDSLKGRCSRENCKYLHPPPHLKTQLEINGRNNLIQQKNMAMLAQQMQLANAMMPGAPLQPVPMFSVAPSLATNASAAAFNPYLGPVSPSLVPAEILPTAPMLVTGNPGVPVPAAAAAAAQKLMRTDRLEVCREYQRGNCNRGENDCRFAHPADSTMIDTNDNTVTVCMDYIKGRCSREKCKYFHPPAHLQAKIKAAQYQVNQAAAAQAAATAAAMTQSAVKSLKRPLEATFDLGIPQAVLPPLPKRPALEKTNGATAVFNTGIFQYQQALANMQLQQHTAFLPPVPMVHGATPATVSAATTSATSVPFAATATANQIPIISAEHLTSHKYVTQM
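TR-FRET readout: Ex 340 nm, 665/545 nm emission ratio, normalized to buffer-only (basal) and MBNL1-(CUG)12 controls. Complex of MBNL1-His with Biotin-(CUG)12, compounds 92 nM–58 uM, incubated 60 min at room temperature.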
CBFb RUNX1 block = qHTS Assay for Compounds Blocking the Interaction Between CBF-beta and RUNX1 for the Treatment of Acute Myeloid Leukemia | Runt-related transcription factor 1 (Homo sapiens) + Core-binding factor subunit beta … | AlphaScreen CBFb-His/RUNX1-biotin binding, biochemical | Potency, µM (top dose mostly 59.8 µM), for inactives: top-dose activity, negative = inhibition, hits mostly inhibitors | 230,000 tested, under 10 active; also: % of control where 0% means no effect
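AlphaScreen binding: CBFb-His and RUNX1-biotin (30 nM each) preincubated 20 min, compound added for 15 min, then nickel and streptavidin beads for 90 min, all at room temperature. Disruption of the interaction by any mechanism counts as activity.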
D3 ag = qHTS of D3 Dopamine Receptor Agonist: qHTS | D(3) dopamine receptor (Homo sapiens), P35462 | D3R DiscoveRx beta-arrestin cells, luminescence, 90 min | max activation, % | 410,000 compounds, 0.58% hits | AID 652048, 2013; in the data active = max activation above about 30%; also: 0% is about no effect
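Cells at 1500/well, incubated overnight, then treated with pinned compounds (dopamine as control) for 90 min at 37 degrees C. DiscoveRx reagent added for 30 - 60 minutes at room temperature; luminescence read.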
* marks the source's active call; other numbers are inactive results; i = inactive; ? = inconclusive; nt = not tested or not shown; [ ] = another dose, or the depositor's remark. Unless noted, calls follow the shape of the dose curve; as a rule, active = well fitted curve in the direction sought with a large enough effect; inconclusive = small, poorly fitted or top-dose-only effect, or another doubt; inactive = no such curve, though single readings can be large; an effect the other way counts as inactive or inconclusive.

SMILES	Integrin act MD	DRD3 antagonist	PTHR1 ag	MBNL1-CUG inh	CBFb RUNX1 block	D3 ag
Fc1ccc(N2CCN(Cc3cc4c(cc3Br)OCO4)CC2)cc1	-11%	-9	-27%	1%	nt	-37
CO[C@H]1[C@@H](O)C[C@H](O[C@H]2[C@@H](O)C[C@H](O[C@H]3[C@@H](O)C[C@H](O[C@H]4CC[C@@]5(C)[C@H](CC[C@@H]6[C@@H]5C[C@@H](O)[C@]5(C)[C@@H](C7=CC(=O)OC7)CC[C@]65O)C4)O[C@@H]3C)O[C@@H]2C)O[C@@H]1C	nt	nt	nt	nt	nt	10
CSc1ccc(CN2CCN(Cc3ccccc3Cl)CC2)cc1	-6%	-97*	i	-18%	0%	-2
CCN(CC)CCN=Cc1c(O)n(C2CCCCCC2)c(=O)[nH]c1=O	30%	0	-44%[57.5 µM]	1%	1%	39*
CC(=NCCCO)c1c(O)[nH]c(=O)[nH]c1=O	-1%	4	i	nt	10%	15
CCOC(=O)C1(c2ccccc2)CCN(CC(=O)Nc2ccc(C)cc2)CC1	-71%	-56*	-8%	-2%	1%	-6
C=C1C(=O)OC2C1CCC(C)C1(O)C=CC(=O)C21C (stereo unspecified)	-45%	22	-40%	nt	nt	4
COc1ccc(S(=O)(=O)Nc2ccc3c(c2)CC(=O)N([C@@H](C)CO)C[C@H](C)[C@@H](CN(C)S(=O)(=O)c2ccc(F)cc2)O3)cc1	-12%	-1	-57%	nt	nt	-33
Oc1c(Cl)cc(Cl)cc1CN1CCN(Cc2ccccc2)CC1	-14%[7.66 µM]	-51*	i	3%	-7%	-39
CCN(CC)C(=O)N[C@H]1C[C@@H]2c3cccc4[nH]cc(c34)C[C@H]2N(C)C1	nt	-4	-32%	-3%	9%	79*
C=CCn1nc(C(=O)N2CCOCC2)cc1-c1sc(NC(=O)c2ccccc2)nc1C	0%	21	-84%	nt	nt	6
O=C(Nc1ccc(F)cc1)NC1CCN(Cc2ccccc2)CC1	-24%	-28	-32%	-3%	1%	3
COc1ccccc1N1CCN(Cc2ccccc2)CC1	25%	-113*	i	-14%	nt	-5
Cc1nonc1OCCNCCNc1ccc([N+](=O)[O-])c2cccnc12	5%	-63*	i	?	-3%	-12
CC[C@@H](CO)NC(=O)[C@@H]1C=C2c3cccc4c3c(cn4C)C[C@H]2N(C)C1	nt	-93*	-30%	?	?	-88
[O-][Cl+]O	nt	nt	nt	nt	-1%[21.7 µM]	nt
CCN1/C(=C/C=C/C2=[N+](CC)c3ccccc3C2(C)C)C(C)(C)c2ccccc21	nt	-72*	-67%	nt	nt	-5
Cc1ccc(NC(=O)c2snnc2C)cc1Cl	-15%	1	-12%	-4%	4%	6
Cc1c(C=C2C(=O)N(C)C(=S)N(C)C2=O)c2ccccc2n1CC(=O)NCC1CCCO1 (stereo unspecified)	-12%	8	-8%	?	nt	0
CN(C)CCN=Cc1c(O)n(C2CCCCCC2)c(=O)[nH]c1=O	1%	4	1%[57.5 µM]	-1%	2%	5
O=[N+]([O-])c1ccccc1CN1CC=C(c2ccc(F)cc2)CC1	-32%	-68*	-57%	?	nt	-17
CC(=O)OCC(=O)[C@H]1CC[C@H]2[C@@H]3CC[C@H]4C[C@H](O)CC[C@]4(C)[C@H]3C(=O)C[C@]12C	nt	-85*	-2%	nt	nt	-31
